tim10-1 inh: inhibits growth of tim10-1 mutant yeast; AID 463190; hit rate 2.2% among 330,000; inhibition, % at 20 µM; S. cerevisiae tim10-1 ts strain growth, BacTiter-Glo, 24 h;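 active means inhibition of at least 40%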;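 further: mutant grown at 25 °C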
tim23-1 inh: growth inhibitors of tim23-1 mutant yeast. S. cerevisiae tim23-1 growth, BacTiter-Glo luminescence, 24 h. inhibition, % at 20 µM. hit rate 1.3% among 330,000. AID 463212;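 active means growth inhibition of the mutant yeast at or above 50%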;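 further: temperature-sensitive mutant grown at 25 °C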
NALP3 yeast inh: blocks the NALP3 inflammasome reconstituted in yeast; inhibition, % at 10 µM; Yeast reconstituted NLRP3/ASC/caspase-1, beta-gal luminescence, 24 h; hit rate 0.39% among 330,000; AID 2825;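 active means inhibition of 50% or more; inactive means inhibition below 50%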
PfHsp90 set2: inhibits growth of yeast expressing Plasmodium falciparum Hsp90; S. cerevisiae expressing PfHsp90, BacTiter-Glo ATP, 48 h; yeast lacking PDR1 and PDR3 efflux regulators; inhibition, % at 9.4 µM; hit rate 0.32% among 310,000;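 active means every replicate shows inhibition above about 80%, whatever the replicate mean, limit read from the data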
TIM10 inh: growth inhibitors of TIM10 yeast strain; AID 463195; inhibition, % at 10 µM; hit rate 1.4% among 330,000; S. cerevisiae TIM10 strain growth, BacTiter-Glo luminescence, 24 h;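 active means inhibition of 40% or more at the single tested concentration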;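 further: wild-type TIM10 isogenic control strain grown at permissive 25 °C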
NALP1 inh: NALP1 inhibition; S. cerevisiae NALP1/ASC/caspase-1 growth, X-gal OD620, 72 h; inhibition, % at 10 µM; hit rate 0.61% among 280,000; AID 2071; in the data active means inhibition mostly above about 24%, no sharp cut-off; inactive means mostly below about 32%
NALP3 yeast conf: NALP3 inhibition confirmation in yeast; hit rate 81% among 1,300; yeast expressing human NALP3, luminescence; inhibition, % at 10 µM; shares compounds with NALP3 yeast inh; in the data active means inhibition above about 48%
Casp1 ASC ctr: caspase-1-ASC yeast counter-screen hit | shares compounds with NALP3 yeast inh | yeast expressing Caspase-1-ASC, luminescence counter screen | inhibition, % at 10 µM | hit rate 66% among 1,000 | AID 488784
NALP3 yeast rt: yeast NALP3 inhibition, confirmed on retest; AID 488794; shares compounds with NALP3 yeast inh; inhibition, % at 10 µM; yeast expressing human NALP3, luminescence read-out; hit rate 53% among 1,000
tim10-1 conf: confirmation of tim10-1 mutant yeast growth inhibitors; AID 463213; shares compounds with tim10-1 inh; inhibition, % at 20 µM; hit rate 56% among 7,400; S. cerevisiae tim10-1 ts strain growth, BacTiter-Glo, 24 h;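 active means inhibition of yeast growth at or above a set limit in either of two repeat tests at 20 µM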;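 further: tim10-1 mutant grown at permissive 25 °C to find synthetic lethal compounds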
tim10 confirm: TIM10 yeast growth inhibition, confirmed; inhibition, % at 10 µM; AID 463215; S. cerevisiae tim10 strain growth, BacTiter-Glo luminescence, 24 h; hit rate 63% among 4,600; shares compounds with TIM10 inh;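 active means inhibition of yeast growth at or above a set limit in either of two replicates at 10 µM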; further: this counterscreen used the strain with wild-type TIM10
tim23-1 confirm: confirmation of tim23-1 mutant yeast growth inhibitors. shares compounds with tim23-1 inh. S. cerevisiae tim23-1 growth, BacTiter-Glo luminescence, 24 h. inhibition, % at 20 µM. hit rate 83% among 4,400;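 active means inhibition above about 39% in either of two replicate wells at 20 µM, limit read from the data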;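 further: temperature-sensitive tim23-1 mutant grown at 25 °C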
Of the large screens only hits and unclear results are named; the others gave an inactive call (follow-up assays come after a bar, where shown). Rows were chosen to be rich in hits. Some 4.1% of all compounds tested hit in one or more screens of this group. Unless noted, no stated cut-off is given here; in the data, active means inhibition above about 50%; inactive means the rest.

COc1ccc(-c2csc(NC(=O)c3ccccc3F)c2C(=O)O)cc1	tim10-1 inh 80.8, tim23-1 inh 85.4, NALP3 yeast inh 81.2, TIM10 inh 75.2 | NALP3 yeast conf 93.7 | Casp1 ASC ctr 90.6 | NALP3 yeast rt 81.3 | tim10-1 conf 74.8 | tim10 confirm 72.1 | tim23-1 confirm 85.9
CC1(C)CC(=O)c2cnc(N3CCc4ccccc4C3)nc2C1	tim10-1 inh 54.9, tim23-1 inh 70.7, NALP3 yeast inh 61.5 | NALP3 yeast conf inactive | Casp1 ASC ctr inactive | NALP3 yeast rt inactive | tim10-1 conf 53.0 | tim23-1 confirm 52.4
CCCc1cc(=O)[nH]c2nnc(SCC(=O)Nc3cccc(NC(C)=O)c3)n12	none (no result: NALP1 inh)
CCCCCCCCCCCCCCCC[n+]1ccc(/C=N/O)cc1	tim23-1 inh 50.6, NALP3 yeast inh 56.1, PfHsp90 set2 106.0, TIM10 inh 50.3, NALP1 inh 50.1 | NALP3 yeast conf inactive | tim10 confirm inactive | tim23-1 confirm 49.1
Cc1c(C(=O)Nc2nc3ccccc3[nH]2)oc2ccccc12	tim23-1 inh 58.7, NALP3 yeast inh 61.2, TIM10 inh 62.3 | NALP3 yeast conf inactive | tim10 confirm inactive | tim23-1 confirm 74.4
Cc1cc(NC(=O)COC(=O)C2CC(=O)N(c3cccc(C)c3C)C2)no1 (centres undefined)	none
CC12CCC(C(=O)N(c3nccs3)C1=O)C2(C)C (centres undefined)	none (no result: tim10-1 inh, tim23-1 inh, NALP3 yeast inh, TIM10 inh, NALP1 inh)
COc1ccc(/C=C/C(=O)c2ccc([N+](=O)[O-])o2)cc1OC	tim10-1 inh 91, tim23-1 inh 90, NALP3 yeast inh 50, TIM10 inh 96 (no result: PfHsp90 set2, NALP1 inh) | NALP3 yeast conf 54 | Casp1 ASC ctr 80 | NALP3 yeast rt 58 | tim10-1 conf 89 | tim10 confirm 98 | tim23-1 confirm 97
Cc1ccc(-n2nnnc2-c2ccccc2)cc1	none
O=C(/C=C/c1ccc(Cl)cc1)OCC(=O)c1ccc[nH]1	none (no result: NALP1 inh)
S=c1nc[nH]c2c1cnn2-c1ccccc1	none
COc1cc(CNc2ccccc2)c([N+](=O)[O-])cc1OC	none
Cc1ccc(NC(=O)c2ccccc2)cc1C	tim23-1 inh 58.6, NALP3 yeast inh 52.2, TIM10 inh 46.1 (no result: NALP1 inh) | NALP3 yeast conf 75.4 | Casp1 ASC ctr inactive | NALP3 yeast rt inactive | tim10 confirm inactive | tim23-1 confirm 64.5
Cc1noc(C)c1C(=O)Nc1nc2ccc(Cl)cc2s1	tim10-1 inh 50.0, tim23-1 inh 62.4, NALP3 yeast inh 57.9 | NALP3 yeast conf 71.8 | Casp1 ASC ctr 70.8 | NALP3 yeast rt 57.9 | tim10-1 conf 31.9 | tim23-1 confirm 47.3
CC(/C=N/NC(=O)c1ccncc1)=C\c1ccccc1	none
CCCCCCCCn1c2c(c(=N)c3ccccc31)CCC2	tim10-1 inh 60.4, tim23-1 inh 66.0, NALP3 yeast inh 58.3 | NALP3 yeast conf 72.8 | Casp1 ASC ctr inactive | NALP3 yeast rt 61.9 | tim10-1 conf 51.2 | tim23-1 confirm 62.5
O=C(Nc1cccc(Cl)c1)c1ccc2c(=O)n3c(nc2c1)CCCCC3	tim10-1 inh 44.5, tim23-1 inh 54.4, NALP3 yeast inh 70.2, TIM10 inh 73.5 | NALP3 yeast conf 65.7 | tim10-1 conf inactive | tim10 confirm inactive | tim23-1 confirm 80.0
Cc1cccc(C(=O)O/N=C(\N)Cc2cccc3ccccc23)c1	tim10-1 inh 43.4, tim23-1 inh 81.2, NALP3 yeast inh 52.8, TIM10 inh 77.3 | NALP3 yeast conf 65.0 | Casp1 ASC ctr inactive | NALP3 yeast rt 63.6 | tim10-1 conf 30.2 | tim10 confirm 84.0 | tim23-1 confirm 64.2

Assay outcomes deposited in PubChem by several laboratories.
